Pf growth 96h: Primary qHTS for delayed death inhibitors of the malarial parasite plastid, 96 hour incubation. P. falciparum luciferase reporter growth, 96 h. Potency, µM (top dose mostly 28.7 µM), inactives show top-dose activity change, negative = inhibition, actives largely listed as inhibitors. 320,000 compounds, 6.9% hits; also: potency is read from the fitted curve at half-maximal effect
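Cell-based qHTS: luciferase-tagged P. falciparum in erythrocytes (2% hematocrit, 0.05% parasitemia final) incubated with compounds for 96 hours, 37 C, 5% CO2; luciferase detection reagent then added and luminescence measured.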
Pf growth 48h: Primary qHTS for delayed death inhibitors of the malarial parasite plastid, 48 hour incubation | P. falciparum luciferase growth in erythrocytes, 48 h | Potency, µM (titrated, usually from 28.7 µM), for the others: at the top dose activity change, negative = inhibition, most hits filed as inhibitors | 310,000 compounds, 5.9% hits; also: potency is read from the fitted curve at half-maximal effect
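Erythrocytes infected with P. falciparum carrying an integrated firefly luciferase reporter (2% hematocrit, 0.1% parasitemia final) were exposed to compounds in RPMI 1640 with 0.5% Albumax at 37 C, 5% CO2. Growth inhibition was scored as reduced luminescence.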
Sm TGR block: qHTS Assay for the Inhibitors of Schistosoma Mansoni Peroxiredoxins; 360,000 compounds, 3% hits; Potency, µM (series often up to 114 µM), for inactives: at the top dose activity change, negative = inhibition, usual class: inhibitors; purified TGR, DTNB reduction, TNB absorbance 405 nm; also: potency is read from the fitted curve at half-maximal effect; nearly all actives have a fitted effect of over 60% in size
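Kinetic colorimetric format: TGR-catalysed, NADPH-driven DTNB reduction monitored via TNB absorbance. Enzyme dispensed at 20 nM; compound exposure 15 min at room temperature before reaction start.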
FBPA Giardia inh: qHTS Assay for Inhibitors of Fructose-1,6-bisphosphate Aldolase from Giardia Lamblia. A8B2U2. purified Giardia FBPA. Potency, µM (series often up to 59.6 µM), for the others: top-dose activity, negative = inhibition, usual class: inhibitors. 290,000 compounds, 0.71% hits. AID 2451, 2010; also: potency is read from the fitted curve at half-maximal effect; nearly all actives have a fitted effect of over 55% in size
Target sequence (A8B2U2 whole entry, looked up): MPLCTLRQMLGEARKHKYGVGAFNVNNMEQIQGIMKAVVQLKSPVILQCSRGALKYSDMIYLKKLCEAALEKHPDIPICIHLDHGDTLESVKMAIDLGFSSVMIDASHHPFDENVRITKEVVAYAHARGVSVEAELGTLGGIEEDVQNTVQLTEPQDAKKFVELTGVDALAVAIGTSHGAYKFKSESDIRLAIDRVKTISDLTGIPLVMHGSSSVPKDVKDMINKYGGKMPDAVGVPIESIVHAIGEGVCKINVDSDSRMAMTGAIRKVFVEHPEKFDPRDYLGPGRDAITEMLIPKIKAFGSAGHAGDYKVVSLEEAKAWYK
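Giardia FBPA (40 nM reagent) was preincubated 10 min at RT with compound (up to 57.5 uM final), then substrate plus GAPDH/TPI/NAD/arsenate coupling system with diaphorase/resazurin was added; resorufin fluorescence (525/598 nm) was read after 20 min.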
HCMV inh: qHTS Assay for inhibitors of the human cytomegalovirus (HCMV); activity change, negative = inhibition, % at 57.5 µM; AID 1259415, 2018; HFF cells, HCMV-luciferase reporter, 72 h; active compounds read low; 410,000 compounds, 4.5% hits; in the data active = activity change below about -60%; inconclusive = no clear call, values can overlap the other calls; inactive = above about -39%
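HFF cells seeded 16 h at 37C, treated with compounds, infected with luciferase-reporter HCMV at MOI 1 PFU/cell; luciferase read at 72 h post infection, normalized to buffer-only and Salinomycin controls.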
* hit, by the source's call; [ ] = another dose, or the depositor's remark. Most compounds without a hit are left out; they make up all but 14% or so of the library. Unless noted, calls follow the shape of the dose curve; as a rule, active = well fitted curve in the direction sought with a large enough effect; inconclusive = small, poorly fitted or top-dose-only effect, or another doubt; inactive = no such curve, though single readings can be large; an effect the other way counts as inactive or inconclusive. % is scaled to controls: 0 for no effect and ±100 for the full control effect.

Results for COc1ccc(C(CCNC(C)c2ccccc2)C(C)C)cc1 (centres undefined) ?
Pf growth 96h: 9.28µM*; Pf growth 48h: 9.28µM*; Sm TGR block: -9.4%; FBPA Giardia inh: 2.4%; HCMV inh: inconclusive

Results for CC(C)C1Nc2ccc(S(N)(=O)=O)cc2C2C=CCC21 (centres undefined) ?
Pf growth 48h: inconclusive; Sm TGR block: 12.6µM*; FBPA Giardia inh: -19.5%; HCMV inh: -17.1

What do the screens show for `CCCn1c(=O)c2sccc2n2c(CCCC(=O)NCC3CCCO3)nnc12` (centres undefined)?
Pf growth 96h: inconclusive; Pf growth 48h: inconclusive; Sm TGR block: -1.4%; HCMV inh: -24.3

What do the screens show for `CCCCCCCNC(=O)C1(CC2CC(c3ccccc3)=NO2)CCNCC1` (centres undefined)?
Pf growth 96h: inconclusive; Pf growth 48h: 11.7µM*; Sm TGR block: inconclusive; HCMV inh: 4.6

Results for COC(=O)C1C2CC(C(Br)C2Br)C1C(=O)O (centres undefined) ?
HCMV inh: -33.5

Results for CCN(CC)c1ccc(/C=N/NC(=O)c2nnn(-c3nonc3N)c2-c2ccc(C)cc2)cc1 ?
Pf growth 96h: 5.86µM*; Pf growth 48h: inconclusive; Sm TGR block: -15.0%; HCMV inh: -14.3

How did Cc1ccc(C)n1-c1cccc(C(=O)O)c1 do in these assays?
Pf growth 96h: 58.2%; Pf growth 48h: 21.0%; Sm TGR block: 8.91µM*; FBPA Giardia inh: -25.0%

What do the screens show for `N#CCCn1c(=O)c(-c2ccc(F)cc2)nc2cnc(Oc3ccccc3)nc21`?
FBPA Giardia inh: 6.7%

Results for COc1cc(CC2COC(c3ccc(O)c(OC)c3)C2COC(C)=O)ccc1O (centres undefined) ?
Pf growth 96h: 10.4µM*; Pf growth 48h: -11.9%; Sm TGR block: 39.8µM*; FBPA Giardia inh: -5.8%; HCMV inh: -2.2

What do the screens show for `Fc1ccc(NC(=S)Nc2cc(-c3ccccc3)[nH]n2)cc1Cl`?
Pf growth 96h: 25.1%; Pf growth 48h: 10.4µM*; Sm TGR block: inconclusive; FBPA Giardia inh: -2.1%; HCMV inh: -32.4

Results for COc1cc(N)c(Cl)cc1C(=O)OCC(=O)NCC1CCCO1 (centres undefined) ?
HCMV inh: -13.6

How did COc1ccc(C=O)cc1COc1ccc([N+](=O)[O-])c(C)c1 do in these assays?
Pf growth 96h: 18.3%; Pf growth 48h: 8.0%; Sm TGR block: -7.6%; FBPA Giardia inh: -11.3%; HCMV inh: -22.4

How did COC(=O)c1cc2sccc2n1CC(=O)Nc1ccc(OC)c(OC)c1 do in these assays?
Sm TGR block: -1.2%; HCMV inh: 39.1

Results for Cc1cccn2c(=O)c3cc(S(=O)(=O)c4ccccc4)c(=N)n(CC4CCCO4)c3nc12 (centres undefined) ?
Pf growth 96h: 3.0%; Pf growth 48h: -5.5%; Sm TGR block: -0.9%; FBPA Giardia inh: 6.0%

Results for CC1CCC(C(C)(C)O)CC2=C1CCC2C (centres undefined) ?
FBPA Giardia inh: -9.2%

Results for O=c1sc2ccccc2c(N2CCOCC2)c1[N+](=O)[O-] ?
Pf growth 96h: 27.8%; Pf growth 48h: -12.8%; Sm TGR block: 39.8µM*; FBPA Giardia inh: 3.0%; HCMV inh: 6.5

Results for CCCCC1CCc2[nH]nc(C(=O)O)c2C1 (centres undefined) ?
Pf growth 96h: inconclusive; Pf growth 48h: inconclusive; Sm TGR block: -0.1%; HCMV inh: 2.8

What do the screens show for `Cc1ccc2nc3c(cc2c1)c(NC(=O)c1ccco1)nn3CC(C)C`?
Pf growth 96h: inconclusive; Pf growth 48h: inconclusive; Sm TGR block: -15.3%; FBPA Giardia inh: -4.6%; HCMV inh: 2.3

Results for COc1cccc(NS(=O)(=O)c2ccc(S(=O)(=O)N3CCCC3)cc2)c1 ?
Pf growth 96h: inconclusive; Pf growth 48h: -19.3%; Sm TGR block: 1.0%; HCMV inh: -25.1

How did Nc1c(C(=O)NCc2ccc3c(c2)OCO3)c2nc3ccccc3nc2n1CCCN1CCOCC1 do in these assays?
Pf growth 96h: 13.0%; Pf growth 48h: inconclusive; Sm TGR block: 33.1%; FBPA Giardia inh: inconclusive; HCMV inh: -19.5

Results for NC(=S)Nc1cccc2cccnc12 ?
Pf growth 96h: inconclusive; Pf growth 48h: 7.3%; Sm TGR block: 1.9%; FBPA Giardia inh: -2.9%; HCMV inh: -78.6*

Results for CC(=C/c1ccccc1)/C=N/n1c(C)n[nH]c1=S ?
Pf growth 96h: 11.7µM*; Pf growth 48h: 9.6%; Sm TGR block: 2.4%; FBPA Giardia inh: 19.9%; HCMV inh: -8.9

What do the screens show for `CCOc1ccc(C(Nc2cccnc2)c2cc(Cl)c3cccnc3c2O)cc1` (centres undefined)?
Pf growth 96h: inconclusive; Pf growth 48h: inconclusive; Sm TGR block: 0.316µM*; FBPA Giardia inh: inconclusive; HCMV inh: -93.5*

How did CCO[C@@H]1OC(C(=O)Nc2ccccc2)=C[C@H](c2ccccc2)[C@H]1CCCO do in these assays?
Pf growth 96h: -22.9%; Pf growth 48h: 0.0%; Sm TGR block: -1.2%; FBPA Giardia inh: -16.7%; HCMV inh: -60.7*

How did CC(C)CC(=O)N(Cc1ccc(F)cc1)C1CCS(=O)(=O)C1 (centres undefined) do in these assays?
Pf growth 96h: -0.9%; Pf growth 48h: 21.2%; Sm TGR block: 7.5%; FBPA Giardia inh: 12.1%; HCMV inh: -29.0

How did O=C(NC(=S)NCCc1ccccc1)c1cccc(Cl)c1 do in these assays?
Pf growth 96h: 7.3%; Pf growth 48h: 8.6%; Sm TGR block: 39.8µM*; HCMV inh: -19.2

How did COC(=O)CCCC(=O)N1CCC(CCC(=O)NCc2ccc(F)cc2)CC1 do in these assays?
Pf growth 96h: 14.7µM*; Pf growth 48h: -19.2%; Sm TGR block: 13.9%; FBPA Giardia inh: 2.7%; HCMV inh: 5.5

What do the screens show for `CCC(=O)N1CC2(CC(c3cccc(NC(=O)COc4ccc(Cl)cc4)c3)=NO2)C[C@@H]1C(N)=O` (some centres undefined)?
Pf growth 96h: inconclusive; Pf growth 48h: inconclusive; Sm TGR block: -8.6%; FBPA Giardia inh: -5.2%

What do the screens show for `Cc1ccc2sc(NC(=O)c3ccc4c(c3)OCCO4)nc2c1C`?
Sm TGR block: 9.4%; HCMV inh: 65.9

Screening results (PubChem BioAssay)
